PubChem BioAssay AID624305 (National Center for Advancing Translational Sciences (NCATS), 2012)
Inconclusive results are not listed. A call without a number means that no potency is given here. A number with no mark means an inactive call. The source made the active and inactive calls. The call rests on the fitted dose curve; in most records, active means well fitted activation curve with a large enough effect; inconclusive means small, poorly fitted or top-dose-only effect; inactive means no such curve, though single readings can be large or run the other way.

Experiment: qHTS assay for re-activators of p53 using a Luc reporter: Hit Validation; further: nearly all actives have a fitted effect of over 75% in size
Procedure, shortened: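 H1299 (p53-null) cells stably carrying p53-A138V and a BP100-luciferase reporter, 1000 cells/well, treated 24 h at 37 deg C. Compounds at several concentrations, 1:5 dilution; nocodazole control; luminescence read after 10 min with detection reagent.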
Potency means the concentration at half of the fitted maximal effect.

Structure (SMILES)	Potency	activation
Cc1c(/C(O)=C2/C(=O)C(=O)N(CCN3CCOCC3)C2c2cccs2)cnn1-c1ccccc1 (stereo not given)	8.2 µM (active)	
Cc1noc(C)c1COc1ccc(C(=O)NCCOc2ccccc2)cc1	inactive	
O=C1NCCCc2c1oc1ccc(O)cc21		41% [at 9.22 µM]
N#CC(Cc1ccccc1)(Cc1ccccc1)C(=O)NN	inactive	
CC(C)(C)c1ccc(/C=N/Nc2ccc(C(=O)O)cc2)cc1	inactive	
